{"source": "PubChem BioAssay AID1508647", "about": "(National Center for Advancing Translational Sciences (NCATS), 2021)", "note": "The list shows a part of the results. Inconclusive results are not listed. Calls of active or inactive are those of the source. Calls follow the shape of the dose curve; as a rule, active = well fitted inhibition curve with a large enough effect; inconclusive = small, poorly fitted or top-dose-only effect, or another doubt; inactive = no such curve, though single readings can be large or run the other way."}
{"biological_target": "Peripheral myelin protein 22 (Rattus norvegicus) (UniProt P25094)", "sequence (P25094 whole entry, looked up)": "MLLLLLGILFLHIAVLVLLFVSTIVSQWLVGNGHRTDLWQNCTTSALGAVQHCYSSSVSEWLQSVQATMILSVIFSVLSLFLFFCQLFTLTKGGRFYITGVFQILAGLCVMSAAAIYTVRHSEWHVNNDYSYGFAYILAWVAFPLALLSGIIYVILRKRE", "experiment": "Cell-based HiBiT reporter assay to measure PMP22 protein expression in S16 Pmp22-HiBiT cells - Confirmatory screen", "settings": "S16 Schwann cells Pmp22-HiBiT, luminescence, 48 h; series mostly up to 27.9 µM; activity change, negative = inhibition: at the top concentration", "description": "Assay Provider: Jim Inglese Ph.D. National Center for Advancing Translational Science, National Institutes of Health, Rockville, MD CMT is a heterogeneous group of neurological disorders that affect approximately 1 in 2,500 people. In particular, the most common form of CMT, CMT1A is genetically linked to the duplication of the PMP22 gene which leads to Schwann cell overexpression, thus manifesting itself as a typical case of dose-sensitive diseases. […] We can further discriminate the effect of all transcriptionally active molecules on PMP22 translation or stability with an assay that incorporates a short NLuc peptide (HiBiT) at the C-terminus of expressed PMP22 (S16(f8) PMP22-HiBiT) allowing alpha complementation and luminescence detection of membrane-associated PMP22 protein. […] Miniaturization of these assays to 1536-well plate format for quantitative high throughput screening (qHTS) yielded rich data sets immediately from the qHTS assay (S16(c9) Pmp22-F2sN), when compared with data from a cell viability assay (Cell TiterGlo) to identify compounds that decreased the output signals through cellular toxicity to streamline the selection process of actives for subsequent characterization using the HiBiT assay (S16(f8) PMP22-HiBiT). […]"}
{"smiles": "Cc1ccc(NC(=O)c2nc(S(=O)(=O)Cc3cccc(C)c3)ncc2Cl)cc1", "activity change, negative = inhibition": "-14.3% (inactive)"}
